High-throughput results as filed in PubChem.
Only some compounds are listed: those with a hit (about 3.8% of all), similar ones and a draw of the others.
GLS inhibitor: qHTS for Inhibitors of Glutaminase (GLS) | GLS enzymatic activity, qHTS titration | Potency, µM (highest dose often 45.5 µM), usual class: inhibitors | actives 0.21% (n = 410,000) | Glutaminase kidney isoform, mitochondrial (Homo sapiens), O94925
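Human kidney-isoform GLS in 45 mM KH2PO4 pH 8.2, 0.02% Tween-20, with compound, started with 1mM L-Glutamine (added stock). Glutamate oxidase/HRP/Amplex red coupled fluorescence read at start and after 30 min at RT.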
VDR inh: Inhibitors of the vitamin D receptor (VDR): qHTS; Potency, µM, usual class: inhibitors; actives 0.93% (n = 400,000); Vitamin D3 receptor (Homo sapiens), P11473; VDR-SRC2-3 peptide fluorescence polarization, 2 h
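Two reagent solutions held at 4 deg C in the dark were dispensed, compounds pinned at 23 nl, and the mixture incubated 2 h at room temperature. Read-out: fluorescence polarization of VDR–SRC2-3 peptide binding.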
KAT2A inh: qHTS Assay for Inhibitors of GCN5L2 | AID 504327, 2011 | actives 0.21% (n = 390,000) | GCN5L2 HAT assay, ThioGlo1 CoA-SH fluorescence | Histone acetyltransferase KAT2A (Homo sapiens), Q92830 | Potency, µM (highest dose often 58.9 µM), most hits filed as inhibitors
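Preincubate 20nM GCN5L2 with compound 15 min, RT → add 50uM ThioGlo1 + 75uM H3(1-25) + 70uM acetyl-CoA → read fluorescence 0 and 20 min. Primary qHTS; fluorescent artifacts likely.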
TrxR1 inh: qHTS Assay for Inhibitors of Mammalian Selenoprotein Thioredoxin Reductase 1 (TrxR1): qHTS | Thioredoxin reductase 1, cytoplasmic (Rattus norvegicus), O89049 | recombinant rTrxR1, NADPH fluorescence consumption, selenite substrate | Potency, µM (series often up to 114 µM), most hits filed as inhibitors | actives 1% (n = 390,000) | AID 588453, 2011; also: nearly all actives have a fitted effect of over 65% in size
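Rat TrxR1 (90 nM in the dispensed reagent) was pre-reduced with 400 uM NADPH for 5 min at room temperature, then incubated with compound for 15 min. After 400 uM selenite was added, NADPH fluorescence (Ex 340/Em 450 nm) was followed for 8 min.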
Sfp inh: qHTS Assay for Inhibitors of Bacillus subtilis Sfp phosphopantetheinyl transferase (PPTase) | actives 3.5% (n = 310,000) | 4'-phosphopantetheinyl transferase ffp (Bacillus subtilis), Q9F4F7 | Biochemical Sfp PPTase activity, qHTS | Potency, µM, most hits filed as inhibitors;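 also: the enzyme is Sfp with the accession as filed and its product quenches rhodamine fluorescence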
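After 15 min at room temperature with compound, 15 nM Sfp received 5 uM rhodamine-CoA plus 12.5 uM BHQ-2-ybbR (50 mM Hepes pH 7.6, 10 mM MgCl2). Rate came from the fluorescence difference over 30 min, ex 525/em 598 nm.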
TrxR1 substrate: qHTS Assay for Substrates of Mammalian Selenoprotein Thioredoxin Reductase 1 (TrxR1): qHTS; Potency, µM (top dose mostly 114 µM); purified TrxR1 substrate turnover, NADPH consumption readout; Thioredoxin reductase 1, cytoplasmic (Rattus norvegicus), O89049; actives 0.01% (n = 390,000); also: nearly all actives have a fitted effect of over 50% in size
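Rat TrxR1, dispensed at 90 nM, was prereduced with 400 uM NADPH (final) for 5 min at ~22 deg C, then incubated with compound 15 min before 400 uM selenite. A first-read NADPH fluorescence drop versus no-compound background flagged substrates.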
Of the large screens only hits and unclear results are named; the others gave an inactive call; ! = not active in a repeat. Calls follow the shape of the dose curve; as a rule, active = well fitted curve in the direction sought with a large enough effect; inconclusive = small, poorly fitted or top-dose-only effect, or another doubt; inactive = no such curve, though single readings can be large; an effect the other way counts as inactive or inconclusive.

Cc1ccc(/C=N/NC(=O)C(=O)N/N=C/c2ccc(C)o2)o1	TrxR1 inh inconclusive
CN1CCN(C(=O)/C(=C/c2ccc(F)cc2)NC(=O)c2ccccc2)CC1	none
COc1cc2c(cc1OC)C(c1cc3ccc(C)cc3[nH]c1=O)N(C(=O)c1ccco1)CC2 (configuration not stated)	TrxR1 inh inconclusive
CC(=O)C1=C(C)NC(SCSc2ccccc2)=C(C#N)C1c1cccnc1 (configuration not stated)	none
CC(=O)c1ccc(OCCCC(=O)n2nnc3ccccc32)cc1	VDR inh inconclusive, TrxR1 inh inconclusive
COC(=O)CCC(=O)Nc1sc(C)c(C)c1C(N)=O	VDR inh 50µM, Sfp inh 14µM
C/C(CCc1ccc2c(c1)OCO2)=N\N=C(/N)SC1CC(=O)N(c2ccc(Cl)cc2)C1=O (configuration not stated)	Sfp inh 56.2µM
Cc1sc2nc(CN3CCN(c4ccc(O)cc4)CC3)[nH]c(=O)c2c1C	Sfp inh 35.5µM
Cc1ccc2cc(C#N)c(N3CCCC3)nc2c1C	Sfp inh 20µM
CCOC(=O)/C=C1\CN(CCC(C)C)S(=O)(=O)c2ccccc21	none
CCCOc1ccccc1NC(=O)/C=C/C(N)=O	TrxR1 inh 12.6µM
CC(C)(C)C(=O)NC(=S)Nc1ccc(S(=O)(=O)Nc2nccs2)cc1	none
CCCCn1c(N)c(N(Cc2ccccc2OC)C(=O)c2ccc([N+](=O)[O-])s2)c(=O)[nH]c1=O	none (no result: Sfp inh)
O=C(CCNC(=O)c1ccco1)NCc1ccccc1	none
OC[C@@H]1[C@@H](c2ccc(F)cc2)C(c2ccccc2)=NN1c1ccccc1	none
CC1CCCN(C(=S)SCC(=O)c2cc(Br)cc(Br)c2O)C1 (configuration not stated)	Sfp inh inconclusive
CC(=O)/C=C/c1ccccc1O	none
CCOC(=O)c1sc(NC(=O)Nc2ccccc2)cc1C	Sfp inh 35µM
O=C(CCCOc1ccc(Cl)cc1Cl)n1nnc2ccccc21	VDR inh 71µM
CCOC(=O)c1[nH]c(=O)[nH]c1CSc1nc(C)cc(C)n1	none
c1cncc(-c2nc3ccccc3s2)c1	KAT2A inh inconclusive
O=C(O)c1ccc(CSc2nc(-c3ccc(Cl)cc3)cc(C(F)(F)F)n2)cc1	Sfp inh 50.1µM
COC(=O)/C=C/c1cc(O)ccc1O	Sfp inh 50µM (no result: GLS inhibitor, TrxR1 inh, TrxR1 substrate)
CC[C@H]1C(c2ccc(F)cc2)=NN(c2ccccc2)[C@@H]1CO	KAT2A inh 40µM!
CC(C)OC(=O)CNc1n[nH]c(=S)[nH]c1=O	Sfp inh 45µM
COCCCn1c(SCC(=O)Nc2sc3c(c2C#N)CCCC3)nnc1-c1ccncc1	TrxR1 inh inconclusive
COCCNc1nc(-c2cc(C)n(CCc3ccc(OC)cc3)c2C)cs1	Sfp inh 39.8µM
CC(C)C[C@@H](CN1CCCC1CN1C(=S)NC[C@@H]1Cc1ccc(O)cc1)N1C[C@H](Cc2ccccc2)N(CC2CCCCCC2)C1=S (some centres not stated)	none (no result: KAT2A inh, Sfp inh)
C[C@H](NC(=O)OC(C)(C)C)c1nnc(SCC(=O)c2ccc(Cl)cc2)o1	none
CC1CCCN(S(=O)(=O)c2ccc3c(c2)C(C)(C)C(=O)N3C)C1 (configuration not stated)	KAT2A inh 28µM
